Test [1] deals with Albumin (Bos taurus) (UniProt P02769). Nature of the test: bovine serum albumin binders on microarray, profiling panel, artefact control for SMM control protein annotation, biochemical, small-molecule microarray, Alexa647 label, 635/667 nm fluorescence (AID 1118).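 Also: score merges 667 nm emission intensity and signal-to-noise per printed compound spot.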 Particulars: BSA-A647 binding, fluorescence 635 nm, higher = more signal.
The nature of test [2]: small-molecule microarray binders of probe aXIP, primary screen, biochemical, NeuroSMM set, 635/667 nm fluorescence (AID 1119).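 Also: probe is the protein aXip251-270 applied at 1 µg/mL to compound-printed slides; binding of probe to printed compounds measured as 667 nm fluorescence plus signal to noise.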 As to conditions: higher = more signal, called active from +8 up or from −8 down.
Test [3] can be described thus: small-molecule binders of probe aNOTCH3, primary screen, biochemical, small-molecule microarray, 635/667 nm fluorescence (AID 1120).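 Also: probe is a biotin-tagged antibody raised against NOTCH3 rather than NOTCH3 protein; score merges spot fluorescence near 667 nm with spot signal to noise.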 Particulars: higher = more signal.
Test [4] is described as follows: small-molecule binders of probe aNOTCH2, primary screen, biochemical, small-molecule microarray, 635/667 nm fluorescence (AID 1121).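 Also: score merges feature fluorescence read at 667 nm with its signal to noise.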 Particulars: higher = more signal.
Test [5] deals with Carbonic anhydrase 2 (Homo sapiens) (UniProt P00918). Description: CAII small-molecule binders, profiling panel, biochemical, small-molecule microarray, Alexa647-labelled CAII (AID 1122). Particulars: CAII-A647 binding fluorescence, higher = more signal.
Test [6] can be described thus: COS7 lysate on small-molecule microarray, probe aHis, 635 nm (AID 1123).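 Also: z-score combines 667nm fluorescence intensity with signal-to-noise per printed compound spot.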 Particulars: COS7 cell lysate, fluorescence, higher = more signal.
Test [7] in a line: compound binding in COS7 lysate, probe aLAP1, primary screen, cell lysate, small-molecule microarray (AID 1124).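 Also: lysate comes from COS7 cells expressing LAP1 and is applied at 0.3 µg/mL; score merges spot fluorescence near 667 nm with signal-to-noise over triplicate slides.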 As to conditions: probe aLAP1, fluorescence, higher = more signal.
The test system of test [8] is Sam68 (KHDRBS1). Description: Sam68 small-molecule binders, primary screen, biochemical, small-molecule microarray, 635 nm fluorescence (AID 1125).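 Also: score merges 667 nm channel intensity with signal to noise over triplicate slides.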 As to conditions: small-molecule microarray binding, higher = more signal.
In test [9] the test system is Chordin-like protein 2 (CHRDL2). Description: CHRDL2 small-molecule binders, primary screen, biochemical, small-molecule microarray, 635 nm fluorescence (AID 1126).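 Also: printed compound slides probed with Chrdl2 protein at 4 µg/mL for 1 h at 4 C; score merges 667 nm emission intensity with signal to noise over three replicate slides.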 Particulars: small-molecule microarray binding, fluorescence 635 nm; higher = more signal.
Test [10] has as its target Concanavalin-A (Canavalia ensiformis) (UniProt P02866). Nature of the test: ConA small-molecule binders, primary screen, artefact control for SMM control protein annotation, biochemical, small-molecule microarray, Alexa647 label, 635 nm (AID 1127).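 Also: z combines 667 nm emission intensity with signal-to-noise across three replicate slides.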 As to conditions: ConA-A647 binding fluorescence, higher = more signal.
Test [11] can be described thus: anti-His antibody binders, primary screen, artefact control for SMM control protein annotation, biochemical, small-molecule microarray, 635 nm fluorescence (AID 1128).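 Also: score merges feature fluorescence with signal-to-noise for each printed compound spot.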 As to conditions: anti-His Alexa647 antibody binding, higher = more signal.
The subject of test [12] is Human papillomavirus type 1a E7 protein (residues 1-88). Description: HPV1a E7 small-molecule binders, primary screen, biochemical, small-molecule microarray, residues 1-88, 635 nm (AID 1129). Particulars: small-molecule microarray binding, fluorescence 635 nm; higher = more signal.
For test [13], the target named is Focal adhesion kinase 1 (Homo sapiens) (UniProt Q05397). Description: small-molecule microarray binders of FAK, primary screen, biochemical, 635/667 nm fluorescence, BSA, DTT (AID 1130).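 Also: composite of spot emission at 667 nm and signal to noise over triplicate slides.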 As to conditions: PTK2 binding, 635 nm fluorescence, higher = more signal.
Chain of Focal adhesion kinase 1 (Homo sapiens) (Q05397 whole entry, looked up): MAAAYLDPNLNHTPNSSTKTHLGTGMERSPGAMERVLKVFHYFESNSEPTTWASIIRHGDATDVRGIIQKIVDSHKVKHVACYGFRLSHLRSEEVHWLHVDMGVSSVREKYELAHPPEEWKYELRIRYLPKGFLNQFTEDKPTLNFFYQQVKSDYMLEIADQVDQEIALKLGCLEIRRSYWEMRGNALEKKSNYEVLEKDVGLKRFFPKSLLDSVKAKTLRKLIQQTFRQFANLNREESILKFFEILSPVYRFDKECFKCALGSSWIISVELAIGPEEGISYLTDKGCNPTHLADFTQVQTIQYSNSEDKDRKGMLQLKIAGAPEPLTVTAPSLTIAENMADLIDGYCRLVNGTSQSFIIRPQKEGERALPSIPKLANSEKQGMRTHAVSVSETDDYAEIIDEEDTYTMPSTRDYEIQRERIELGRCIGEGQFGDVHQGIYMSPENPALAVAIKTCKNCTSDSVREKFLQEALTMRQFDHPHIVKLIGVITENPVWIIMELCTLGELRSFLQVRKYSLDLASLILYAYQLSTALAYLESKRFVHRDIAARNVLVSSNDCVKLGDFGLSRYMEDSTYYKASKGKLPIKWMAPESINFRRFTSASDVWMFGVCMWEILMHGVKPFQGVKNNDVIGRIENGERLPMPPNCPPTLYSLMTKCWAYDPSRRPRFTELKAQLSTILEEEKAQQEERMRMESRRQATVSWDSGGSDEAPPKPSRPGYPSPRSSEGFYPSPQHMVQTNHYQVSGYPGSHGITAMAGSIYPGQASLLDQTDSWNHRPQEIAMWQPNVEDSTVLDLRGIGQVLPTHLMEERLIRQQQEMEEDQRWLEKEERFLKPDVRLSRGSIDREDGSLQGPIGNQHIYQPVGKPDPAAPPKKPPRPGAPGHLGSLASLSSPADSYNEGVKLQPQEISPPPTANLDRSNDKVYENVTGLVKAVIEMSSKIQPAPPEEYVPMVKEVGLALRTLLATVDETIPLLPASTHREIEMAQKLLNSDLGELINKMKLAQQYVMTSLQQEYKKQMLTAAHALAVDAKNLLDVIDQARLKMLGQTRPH
For test [14], the system named is Fibrinogen (Alexa647-labelled). Nature of the test: fibrinogen binders on compound microarrays, profiling panel, artefact control for SMM control-protein annotation, biochemical, small-molecule microarray, 635/667 nm fluorescence (AID 1131).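 Also: z-score merges 667 nm fluorescence with per-spot signal-to-noise over triplicate slides.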 As to conditions: fibrinogen-A647 binding fluorescence, higher = more signal.
Test [15] concerns the target Follistatin (Homo sapiens) (UniProt P19883). Description: follistatin binders on small-molecule microarrays, primary screen, biochemical, small-molecule microarray, 635/667 nm fluorescence (AID 1132). As to conditions: FST binding, 635 nm fluorescence, higher = more signal.
Test [16] has as its target Fibroblast growth factor 2 (Homo sapiens) (UniProt P09038). Nature of the test: FGF2 binders on small-molecule microarrays, primary screen, biochemical, small-molecule microarray, 635/667 nm fluorescence (AID 1133). Particulars: small-molecule microarray binding, FGF2, fluorescence 635/667; higher = more signal.
Test [17] can be described thus: mitochondrial membrane potential change in A549 cells, profiling panel, cell-based, JC-1 fluorescence, basal, 24 h, 100 nL (AID 1138).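 Also: A549 lung adenocarcinoma cells under basal conditions with no added stimulus; test concentration not given here.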 As to conditions: higher = more signal.
Test [18] has as its system Lefty1. Description: Lefty1 binders on small-molecule microarrays, primary screen, biochemical, small-molecule microarray, 635/667 nm fluorescence (AID 1139). As to conditions: small-molecule microarray binding, fluorescence 635/667; higher = more signal.
For test [19], the system named is wheat germ agglutinin (Triticum aestivum), Alexa647-labelled. Description: wheat germ agglutinin binders on compound microarrays, profiling panel, artefact control for SMM control-protein annotation, biochemical, small-molecule microarray, 635/667 nm fluorescence (AID 1140).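 Also: score merges 667 nm feature emission with signal to noise over triplicate slides.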 Particulars: WGA-A647 binding, 635 nm fluorescence, higher = more signal.
The target in test [20] is Luciferin 4-monooxygenase (Photinus pyralis) (UniProt P08659). Description: firefly luciferase enzyme inhibitors, primary screen, biochemical, luminescence, purified enzyme, 2006 set (AID 1141).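 Also: cell-free assay with purified firefly luciferase at 100 ng per well in PBS; test concentration not given here.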 Particulars: SteadyGlo luminescence, 30 min, higher = more signal, called active from +8 up or from −8 down.
Chain of Luciferin 4-monooxygenase (Photinus pyralis) (P08659 whole entry, looked up): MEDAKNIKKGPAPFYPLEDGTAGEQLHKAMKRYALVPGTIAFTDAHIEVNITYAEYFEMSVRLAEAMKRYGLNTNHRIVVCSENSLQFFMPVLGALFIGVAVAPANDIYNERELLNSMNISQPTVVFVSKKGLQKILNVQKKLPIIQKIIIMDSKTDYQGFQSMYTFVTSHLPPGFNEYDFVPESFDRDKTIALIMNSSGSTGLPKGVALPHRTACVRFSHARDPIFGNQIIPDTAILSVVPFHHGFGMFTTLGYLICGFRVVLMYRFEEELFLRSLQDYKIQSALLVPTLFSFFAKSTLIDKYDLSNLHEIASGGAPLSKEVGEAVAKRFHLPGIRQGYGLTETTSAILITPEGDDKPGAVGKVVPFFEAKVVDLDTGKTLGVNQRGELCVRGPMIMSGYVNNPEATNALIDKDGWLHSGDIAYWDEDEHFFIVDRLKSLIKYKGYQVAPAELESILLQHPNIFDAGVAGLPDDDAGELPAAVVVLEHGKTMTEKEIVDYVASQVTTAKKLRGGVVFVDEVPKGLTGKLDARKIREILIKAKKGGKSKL

Active and inactive are the calls of the source.

Chain of Fibroblast growth factor 2 (Homo sapiens) (P09038 whole entry, looked up): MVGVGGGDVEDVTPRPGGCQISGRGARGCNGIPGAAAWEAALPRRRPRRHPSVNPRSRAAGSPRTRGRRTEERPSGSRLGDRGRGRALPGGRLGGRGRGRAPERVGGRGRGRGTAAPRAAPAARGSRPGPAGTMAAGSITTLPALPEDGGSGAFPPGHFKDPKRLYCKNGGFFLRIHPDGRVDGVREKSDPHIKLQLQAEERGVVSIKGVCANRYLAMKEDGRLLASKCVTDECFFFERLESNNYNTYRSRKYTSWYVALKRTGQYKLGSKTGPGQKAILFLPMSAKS
Chain of Albumin (Bos taurus) (P02769 whole entry, looked up): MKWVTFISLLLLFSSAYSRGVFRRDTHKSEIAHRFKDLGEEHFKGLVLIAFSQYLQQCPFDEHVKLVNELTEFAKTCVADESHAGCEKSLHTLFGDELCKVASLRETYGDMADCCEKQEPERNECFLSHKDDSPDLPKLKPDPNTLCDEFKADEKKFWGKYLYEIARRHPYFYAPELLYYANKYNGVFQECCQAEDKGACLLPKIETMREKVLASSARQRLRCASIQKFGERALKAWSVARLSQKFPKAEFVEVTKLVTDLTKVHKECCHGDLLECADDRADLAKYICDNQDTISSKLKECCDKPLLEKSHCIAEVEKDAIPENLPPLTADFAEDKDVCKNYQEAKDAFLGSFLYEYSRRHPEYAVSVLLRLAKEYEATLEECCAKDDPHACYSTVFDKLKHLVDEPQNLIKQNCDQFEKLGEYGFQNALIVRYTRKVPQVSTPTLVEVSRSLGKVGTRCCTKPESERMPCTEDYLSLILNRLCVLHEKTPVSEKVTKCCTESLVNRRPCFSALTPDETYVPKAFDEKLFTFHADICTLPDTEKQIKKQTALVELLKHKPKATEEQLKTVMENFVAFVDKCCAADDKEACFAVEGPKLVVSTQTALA
Chain of Follistatin (Homo sapiens) (P19883 whole entry, looked up): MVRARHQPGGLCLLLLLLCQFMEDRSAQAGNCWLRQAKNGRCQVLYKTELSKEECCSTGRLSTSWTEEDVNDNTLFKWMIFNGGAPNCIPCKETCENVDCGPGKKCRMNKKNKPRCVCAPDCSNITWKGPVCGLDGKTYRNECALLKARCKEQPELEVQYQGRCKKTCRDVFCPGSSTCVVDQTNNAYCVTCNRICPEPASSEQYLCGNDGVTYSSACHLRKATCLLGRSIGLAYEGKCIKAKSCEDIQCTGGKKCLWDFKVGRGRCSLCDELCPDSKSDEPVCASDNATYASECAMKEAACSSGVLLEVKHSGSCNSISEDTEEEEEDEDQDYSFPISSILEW
Chain of Concanavalin-A (Canavalia ensiformis) (P02866 whole entry, looked up): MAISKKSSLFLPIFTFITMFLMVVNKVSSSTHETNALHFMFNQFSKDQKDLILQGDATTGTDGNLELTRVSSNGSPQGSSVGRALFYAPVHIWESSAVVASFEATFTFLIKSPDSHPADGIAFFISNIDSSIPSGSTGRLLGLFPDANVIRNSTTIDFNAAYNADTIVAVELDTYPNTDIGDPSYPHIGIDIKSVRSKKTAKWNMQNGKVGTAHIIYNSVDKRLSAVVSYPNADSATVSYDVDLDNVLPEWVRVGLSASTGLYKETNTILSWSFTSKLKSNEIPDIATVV

`CCCCC(CC)C(O)C1C=CC2C(=O)N(Cc3ccccc3)C(=O)C2N1n1cnnc1` (stereo not given): the composite z-score was 0.0178 in test [1]; 0.0116 in test [3]; -0.126 in [4]; 0.424 in test [5]; 0.262 in test [6]; -0.192 in test [7]. The composite z-score in [8] is 0.26; in [9], -0.353; in test [10] it was 0.273; in test [11] it was 0.544; in test [12] it was 0.541; in test [13], 1.57. The composite z-score in [14] was 0.107; in [15] it was 0.539; in test [16] it was -0.504; in test [18], 0.0981; in test [19], 0.616. In addition, the composite Z-score in test [2] was 0.0835 (inactive). Besides, the z-score in test [17] is -0.423; in [20], 0.758 (inactive).
With `COc1ccc([Si](C)(C)[C@H]2[C@H](CCO)O[C@@]3(C(=O)N(Cc4ccc(N(C=O)c5ccccc5)cc4)c4ccccc43)[C@@H]2C)cc1`, the composite z-score in test [1] is 0.598; in test [3] it was -0.127; in test [4], -0.164; in test [5], -0.0062; in test [6], 0.407; in [7], -0.33. The composite z-score in test [8] was -0.852; in [9], -0.957; in test [10] it was 0.538; in test [11], 0.841; in [12], 0.179; in test [13], 0.114. The composite z-score is -0.568 in test [14]; 0.191 in [15]; -0.408 in test [16]; 0.151 in test [18]; 0.655 in test [19]. In addition, the composite Z-score in [2] was -0.12 (inactive). Further, the z-score in [17] was 0.357; in test [20] it was 0.221 (inactive).
In the case of `CC1CC/C=C\[C@H]2OC34C=CCN(C(C)(C)C)C(=O)[C@H]3N(C(C)CO)C(=O)[C@@H]4C2C(=O)O1` (stereo not given in full), the composite z-score in test [1] was -0.92; in test [3] it was -0.122; in [4] it was -0.13; in test [5], 0.4; in [6] it was -0.187; in test [7], 0.199. The composite z-score in test [8] is -1.47; in [9], -0.454; in test [10], -2.17; in test [11], -1.63; in test [12], -2.07; in [13] it was -0.9. In addition, the composite z-score in test [14] was -2.02; in [15], -0.397; in [16], -0.121; in [18], -0.248; in test [19], -1.61. The composite Z-score in test [2] is -0.0245 (inactive). Also, the z-score was 0.348 in test [17] and -0.694 (inactive) in test [20].
As for `COC(=O)[C@@]1(Cc2ccccc2)[C@H]2c3cc(C(=O)N(C)C)n(Cc4ccsc4Br)c3C[C@H]2CN1C(=O)c1ccccc1`, the composite z-score in test [1] was 0.928; in [3], 0.501; in [4], -0.0597; in [5], 0.586; in [6], 2.66; in [7], -0.0415. For the same compound, the composite z-score in test [8] is 1.21; in [9], -1.03; in test [10] it was 0.883; in test [11], 1.18; in test [12] it was 1.24; in test [13], 0.483. Also, the composite z-score is 0.834 in test [14]; 0.797 in [15]; -0.535 in test [16]; -0.143 in [18]; 0.948 in test [19]. In test [2], the composite Z-score was -0.502 (inactive). The z-score in test [17] was 1.04; in [20], 0.78 (inactive).
Take `[N-]=[N+]=Nc1ccccc1[C@@H]1OC(c2ccc(OCCCO)cc2)=N[C@]1(Cc1ccccc1)C(=O)N1CCOCC1`: the composite z-score in test [1] came out at 0.309; in [3], 0.619; in test [4], 0.0117; in [5] it was 0.312; in test [6] it was 2.23; in test [7], 0.115. The composite z-score in test [8] was 1.31; in test [9] it was 0.0383; in test [10] it was 1.09; in [11], 2.31; in test [12], 1.19; in test [13] it was 0.142. Besides, the composite z-score in test [14] was determined as 0.862; in test [15], 1.26; in test [16], 0.749; in test [18] it was 0.0367; in [19], 0.923. The composite Z-score in [2] was -0.174 (inactive). In addition, the figures for the z-score in test [17] and in test [20] were 1.53 and -5.98 (inactive), respectively.
For `O=C1C[C@@](C(=O)NCCN2CCOCC2)(c2ccc([N+](=O)[O-])cc2)[C@@H](c2ccc(CO)cc2I)N1CC12CC3CC(CC(C3)C1)C2`, the composite z-score in test [1] is -0.091; in test [3] it was 0.0842; in test [4], -0.037; in test [5], 0.584; in test [6], 1.77; in [7], 0.811. Further, the composite z-score in test [8] came out at 1.33; in test [9], 0.392; in [10], 0.987; in [11] it was 1.37; in test [12], 1.24; in [13] it was 0.656. Further, the composite z-score in test [14] stood at 0.954; in test [15], 1.19; in test [16] it was 1.22; in [18], 1.08; in [19], 0.981. Besides, the composite Z-score in test [2] is 0.0692 (inactive). Also, the z-score in test [17] was -0.826; in test [20], -1.51 (inactive).

These data come from PubChem BioAssay.
